Assay results reported in PubChem BioAssay (NCI).
Compounds without any hit were thinned out: in the full panel of roughly 79,000, 15% have a hit. The source made the active and inactive calls. No stated cut-off is given here; in the data, active means growth inhibition above about 70%; inactive means the rest.

Key:
[1] = NCI Yeast Anticancer Drug Screen. Data for the rad50 strain (AID 155);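 further: 0% = growth of vehicle-only cultures of the same strain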; conditions: S. cerevisiae rad50 strain growth inhibition, stronger effect = higher value
How it was run: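 Cells are treated with compound, grown, and their growth is then scored against vehicle-only cultures of the same repair-deficient yeast strain.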

[2] = NCI Yeast Anticancer Drug Screen. Data for the mec2-1 strain (AID 157); conditions: S. cerevisiae mec2-1 strain, stronger effect = higher value
How it was run: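 Yeast mec2-1 mutant treated with compound. Readout: growth inhibition vs vehicle controls.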

[3] = NCI Yeast Anticancer Drug Screen. Data for the sgs1 mgt1 strain (AID 161);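 further: 0% = growth of cultures given vehicle only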; conditions: S. cerevisiae sgs1 mgt1 strain, stronger effect = higher value
How it was run: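 Inhibition of yeast growth, normalised to vehicle-treated controls, is reported for a strain bearing genetic alterations in DNA damage repair.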

[4] = NCI Yeast Anticancer Drug Screen. Data for the cln2 rad14 strain (AID 165);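 further: 0% = growth equal to vehicle treated cultures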; conditions: S. cerevisiae cln2 rad14 strain, stronger effect = higher value
How it was run: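 cln2 rad14 yeast strain; compound exposure; growth inhibition read vs vehicle controls.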

[5] = NCI Yeast Anticancer Drug Screen. Data for the bub3 strain (AID 167); conditions: S. cerevisiae bub3 mutant strain, stronger effect = higher value
How it was run: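 Part of a panel of yeast mutants defective in DNA damage repair or cell cycle regulation. Each strain is grown with compound, and inhibition is calculated relative to solvent-treated cultures.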

[6] = NCI Yeast Anticancer Drug Screen. Data for the mlh1 rad18 strain (AID 175); conditions: S. cerevisiae mlh1 rad18 strain growth inhibition, stronger effect = higher value
How it was run: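 Yeast w/ defined DNA-repair lesions; compound exposure; growth vs vehicle controls → % inhibition.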

[7] = at 5.0 µM (retest, dose inferred, filed as 0.5)
[8] = at 50.0 µM (retest, dose inferred, filed as 5.0)

Measured: growth inhibition

Cc1ccc(N=C(N)Nc2ccc(C)cn2)nc1
inactive: [1]; [7] 6% | [2]; [7] 2% | [2]; [8] 68% | [3]; [7] 4% | [3]; [8] 69% | [3]; at 50.0 µM 44.6% | [4]; [7] 19% | [4]; at 50.0 µM 40% | [5]; [7] -5% | [6]; [7] 5% | [6]; at 50.0 µM 41.5%
active: [1]; [8] 78% | [1]; at 50.0 µM 84.5% | [2]; at 50.0 µM 77.9% | [4]; [8] 74% | [5]; [8] 70% | [5]; at 50.0 µM 79.3% | [6]; [8] 72%

CC(=O)Nc1cccc2c1ccc1ccc3ccccc3c12
inactive: [1]; [7] 13% | [1]; [8] 21% | [2]; [7] -1% | [2]; [8] 9% | [2]; at 50.0 µM 61.2% | [3]; [7] 4% | [3]; [8] 20% | [4]; [7] -12% | [4]; [8] -11% | [4]; at 50.0 µM -3.25% | [5]; [7] 3% | [5]; [8] -1% | [5]; at 50.0 µM 5.75% | [6]; [7] 32% | [6]; [8] 52%
active: [1]; at 50.0 µM 77.3% | [3]; at 50.0 µM 71.2% | [6]; at 50.0 µM 71%

CCOC(=O)C(=N\Nc1cccc(C)c1C)/C(C)=N\NC(N)=S
inactive: [1]; [7] 3% | [1]; [8] 35% | [2]; [7] 9% | [2]; [8] 56% | [2]; at 50.0 µM 38.2% | [3]; [7] 32% | [4]; [7] -6% | [4]; [8] 14% | [4]; at 50.0 µM 64.1% | [5]; [7] 3% | [5]; [8] 34% | [5]; at 50.0 µM 59.7% | [6]; [7] 30%
active: [1]; at 50.0 µM 70.2% | [3]; [8] 76% | [3]; at 50.0 µM 75.8% | [6]; [8] 81% | [6]; at 50.0 µM 81.1%

O=C1/C(=C\c2ccccc2)CCC/C1=C\O
inactive: [1]; [7] -139% | [1]; [8] -89% | [1]; at 50.0 µM 39.9% | [2]; [7] -46% | [2]; [8] -40% | [2]; at 50.0 µM 46.5% | [3]; [7] -50% | [3]; [8] -44% | [3]; at 50.0 µM 6.4% | [4]; [7] -56% | [4]; [8] -56% | [4]; at 50.0 µM 33.9% | [5]; [7] -64% | [5]; [8] -68% | [5]; at 50.0 µM 20% | [6]; [7] -112% | [6]; [8] -92% | [6]; at 50.0 µM 58.2%

CCCCCCCN=C(N)c1ccc(C(=O)OC2CCCCC2)cc1
active: [1]; [8] 84% | [1]; at 50.0 µM 96.8% | [2]; [8] 89% | [2]; at 50.0 µM 98% | [3]; [8] 98% | [3]; at 50.0 µM 99% | [4]; [8] 70% | [4]; at 50.0 µM 96.4% | [5]; [8] 73% | [5]; at 50.0 µM 97.5% | [6]; [8] 90% | [6]; at 50.0 µM 99%
inactive: [1]; [7] -1% | [2]; [7] 17% | [3]; [7] 34% | [4]; [7] 1% | [5]; [7] 1% | [6]; [7] 21%

CCC[CH2][Sn]([CH2]CCC)([O]C(=O)c1cccc(F)c1F)[O]C(=O)c1cccc(F)c1F
active: [1]; [7] 73% | [1]; [8] 73% | [1]; at 50.0 µM 86.6% | [2]; at 50.0 µM 88% | [3]; [7] 78% | [3]; [8] 78% | [3]; at 50.0 µM 86.5% | [4]; at 50.0 µM 88.7% | [5]; at 50.0 µM 87.9% | [6]; at 50.0 µM 86.4%
inactive: [2]; [7] 62% | [2]; [8] 62% | [4]; [7] 55% | [4]; [8] 55% | [5]; [7] 62% | [5]; [8] 62% | [6]; [7] 67% | [6]; [8] 67%

CC1=C(\C=C/C(C)=N/N=C(C)\C=C\C2=C(C)CCCC2(C)C)C(C)(C)CCC1
active: [1]; at 50.0 µM 70.8% | [3]; at 50.0 µM 71%
inactive: [1]; [7] 3% | [1]; [8] 31% | [2]; [7] 9% | [2]; [8] 52% | [2]; at 50.0 µM 28.7% | [3]; [7] 27% | [3]; [8] 51% | [4]; [7] 3% | [4]; [8] 7% | [4]; at 50.0 µM 28.2% | [5]; [7] -2% | [5]; [8] 4% | [5]; at 50.0 µM 23.7% | [6]; [7] 24% | [6]; [8] 49% | [6]; at 50.0 µM 44.2%

Cc1ccc(S(=O)(=O)Nc2ccc(C)cc2C)cc1
active: [1]; [8] 96% | [1]; at 50.0 µM 85.5% | [2]; [8] 96% | [3]; [8] 97% | [4]; [8] 83% | [5]; [8] 95% | [6]; [8] 95% | [6]; at 50.0 µM 75.2%
inactive: [1]; [7] -3% | [2]; [7] -6% | [2]; at 50.0 µM 54% | [3]; [7] -2% | [3]; at 50.0 µM 55.4% | [4]; [7] -3% | [4]; at 50.0 µM 32.8% | [5]; [7] -1% | [5]; at 50.0 µM 63.4% | [6]; [7] -2%

C=C1C(=O)O[C@@H]2C[C@@]3(C)CCC[C@H](C)C3=C[C@H]12
active: [1]; [8] 91% | [2]; [8] 98% | [3]; [8] 98% | [3]; at 50.0 µM 81.7% | [5]; [8] 95% | [5]; at 50.0 µM 81.3%
inactive: [1]; [7] 11% | [1]; at 50.0 µM 50.5% | [2]; [7] 23% | [2]; at 50.0 µM 67.2% | [3]; [7] 24% | [4]; [7] 6% | [4]; [8] 64% | [4]; at 50.0 µM 41.5% | [5]; [7] 4%

COc1ccccc1C(=O)[O][Sn]([c]1ccccc1)([c]1ccccc1)[c]1ccccc1
active: [1]; [7] 100% | [1]; [8] 99% | [1]; at 50.0 µM 99.2% | [2]; [7] 100% | [2]; [8] 100% | [2]; at 50.0 µM 99.3% | [3]; [7] 99% | [3]; [8] 99% | [3]; at 50.0 µM 99.3% | [4]; [7] 99% | [4]; [8] 99% | [4]; at 50.0 µM 89.3% | [5]; [7] 100% | [5]; [8] 99% | [5]; at 50.0 µM 99%
